Assay outcomes deposited in PubChem by several laboratories.
The list is not random: actives were taken first. Their share in the collection is about 13%.
RAM inhibit: inhibitors of the yeast RAM network, primary screen, dse1pr::URA3 reporter, 5-FOA selection | AID 868, 2007 | 1.8% of 190,000 active | S. cerevisiae dse1pr::URA3 reporter, 5-FOA growth OD615, 2 d; analog-sensitive cbk1-as2 kinase mutant strain | inhibition, % at 50 µM;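 active = inhibition above a set limit, 3 SD over mean compound inhibition, cut at about 8.4% in these data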;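 note: 0% = DMSO-only wells with no growth and 100% = 10 µM 1-NA-PP1 full growth; inhibition rescues growth on 5-FOA so higher OD means more RAM inhibition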
WT yeast gro inh: growth inhibition of WT strain, primary screen, mitochondrial fusion inhibitor project, WT and mutant strains, chemical genetic; mitochondrial fusion phenotypic screen; inhibition, % at 10 µM; 2.1% of 190,000 active; AID 1362, 2008; in the data active = inhibition above about 58%; tested in S. cerevisiae
Lmaj promast: Leishmania major promastigote growth inhibition, primary screen; Leishmania major promastigotes, resazurin fluorescence viability; inhibition, % at 10 µM; 9% of 200,000 active; in the data active = inhibition above about 50%;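 note: promastigotes grown with compound for 44 hours at 28 °C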
CHOP inh: inhibitors of CHOP promoter induction, primary screen, cell-based, unfolded protein response, luciferase reporter | CHO-K1 CHOP-promoter luciferase, tunicamycin-induced, 15-18 h | inhibition, % at 10 µM | 3.8% of 220,000 active | AID 2732, 2010;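 active = compounds that reduced the stress-induced luciferase reporter signal by more than about 70% of percent inhibition, limit read from the data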;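 note: 0% = tunicamycin plus vehicle and 100% = wells without tunicamycin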
An asterisk follows results filed as active.

CCN(CC)CCN(Cc1cc2ccc(C)c(C)c2[nH]c1=O)C(=S)NCc1ccco1 was read as RAM inhibit -1, WT yeast gro inh -2, Lmaj promast 32 and CHOP inh 42.
For O=C(Nc1cccc(-c2cn3cccnc3n2)c1)c1ccc2c(c1)OCO2 the results were RAM inhibit 0, Lmaj promast 98* and CHOP inh 25.
`CCOC(=O)N1CCN(S(=O)(=O)c2ccc(C(=O)Nc3nc4ccc(F)cc4s3)cc2)CC1` gave RAM inhibit 3, WT yeast gro inh -22, Lmaj promast 17 and CHOP inh 84*.
Screening CCOc1ccc2ncc(S(=O)(=O)c3ccccc3)c(N3CCN(c4ccc(OC)cc4)CC3)c2c1 returned RAM inhibit 3, WT yeast gro inh 52, Lmaj promast 100* and CHOP inh 27.
`COc1ccc2c(c1)C(=O)[C@H](O)[C@@H](c1ccc(OC)c(Br)c1)O2` gave RAM inhibit 2, WT yeast gro inh 12, Lmaj promast 99* and CHOP inh 0.
Screening Cc1ccc(N2C(=O)C3C4C=CC(CNC(=S)Nc5ccc(F)cc5)(O4)C3C2=O)cc1 (stereo unspecified) returned RAM inhibit 0, WT yeast gro inh -5, Lmaj promast 67* and CHOP inh 18.
O=C1C2C3c4ccccc4C(c4ccccc43)C2C(=O)N1/N=C/c1cccc(O)c1 (stereo unspecified) was read as RAM inhibit 3, WT yeast gro inh 6, Lmaj promast 97* and CHOP inh 26.
CC(C)CNC(=O)c1ccccc1NC(=O)c1ccccc1N(C)S(=O)(=O)c1ccccc1 was read as RAM inhibit 0, WT yeast gro inh 4, Lmaj promast 8 and CHOP inh 7.
For CCOc1ccc(NC(=O)Nc2cccnc2)cc1 the results were RAM inhibit -1, WT yeast gro inh 36, Lmaj promast 0 and CHOP inh -22.
COc1ccc2[nH]c(C)c(CCNC(=S)Nc3ccc(C)cc3)c2c1 was read as RAM inhibit 2, WT yeast gro inh 3, Lmaj promast 92* and CHOP inh 13.
Screening COc1ccccc1CNC(=S)NC1CCCC1 returned RAM inhibit 1, WT yeast gro inh -5, Lmaj promast 37 and CHOP inh 9.
CC1CC(C)CN(S(=O)(=O)N2CCC(C(=O)NCCC3=CCCCC3)CC2)C1 (stereo unspecified) was read as RAM inhibit 4, WT yeast gro inh -6, Lmaj promast 12 and CHOP inh 30.
O=Cc1ccc(OCc2cccc(C(F)(F)F)c2)cc1O was read as RAM inhibit 8, WT yeast gro inh 26, Lmaj promast -7 and CHOP inh 47.
For CCC(C)NC(=O)COC(=O)Cc1sc(N)nc1-c1ccc(C)cc1 (stereo unspecified) the results were RAM inhibit 1, WT yeast gro inh 6, Lmaj promast -3 and CHOP inh 17.
For COC(=O)c1cc(=O)n(CCc2ccccc2F)c(=Nc2ccc(F)c(Cl)c2)s1 the results were RAM inhibit 10*, WT yeast gro inh 1, Lmaj promast 99* and CHOP inh 17.
CCN(CC)CCCNC(=S)N(Cc1cccnc1)Cc1cc2cc(C)ccc2[nH]c1=O was read as CHOP inh -16.
CCCOc1ccc(CSc2n[nH]c(C)n2)cc1 was read as CHOP inh -3.
COc1ccc(Cl)cc1NC(=O)CN(C)C1CCCCC1 was read as RAM inhibit 1, WT yeast gro inh 26, Lmaj promast 2 and CHOP inh 76*.
`COc1ccc(N2CCN(S(=O)(=O)c3cnc[nH]3)CC2)cc1` gave CHOP inh 4.
For CCOC(=O)CN(C(=O)CSc1nnc(Cc2ccccc2)n1-c1ccc(C)cc1)c1ccccc1 the results were RAM inhibit 0, WT yeast gro inh 7, Lmaj promast 99* and CHOP inh 19.
Cc1ccccc1-c1nc(CN2CCC(C(=O)NCCCN3CC(C)CC(C)C3)CC2)c(C)o1 (stereo unspecified) was read as RAM inhibit -1, WT yeast gro inh -13, Lmaj promast 76* and CHOP inh 3.
`CNC(=S)N/N=C/c1c(C)nn(-c2ccccc2)c1Cl` gave RAM inhibit 2, WT yeast gro inh 7, Lmaj promast 2 and CHOP inh -49.
Screening CCOc1ccc(NC(=O)NCc2cccnc2)cc1 returned RAM inhibit 0, WT yeast gro inh -1, Lmaj promast 4 and CHOP inh -16.
Screening Cc1cc(N2CCN(C)CC2)nc2ccc(NC(=S)N3CCN(c4ccc(Cl)cc4)CC3)cc12 returned RAM inhibit 0, WT yeast gro inh 97*, Lmaj promast 100* and CHOP inh -22.
For CC1(C(=O)Oc2ccccc2)Cc2ccccc2C(=O)O1 (stereo unspecified) the results were RAM inhibit 2, WT yeast gro inh -10, Lmaj promast 4 and CHOP inh 2.
Screening O=C(/C(N=Nc1cccc(C(F)(F)F)c1)=C(/O)c1cccs1)C(F)(F)F returned CHOP inh 11.
For Cn1nccc1C(=O)OCC(=O)Nc1nc(-c2ccccc2)cs1 the results were RAM inhibit 9.4*, WT yeast gro inh 15, Lmaj promast 28 and CHOP inh 54.
COc1ccccc1OCC(=O)NNC(=O)c1c(-c2ccccc2Cl)noc1C was read as RAM inhibit 2, WT yeast gro inh 8, Lmaj promast -2 and CHOP inh -1.
`c1ccc(COc2ccccc2CNC23CC4CC(CC(C4)C2)C3)cc1` gave RAM inhibit 0, WT yeast gro inh 34, Lmaj promast 71* and CHOP inh -32.
For COc1cccc(NC(=S)NCc2ccncc2)c1 the results were RAM inhibit 1, WT yeast gro inh 1, Lmaj promast 68* and CHOP inh 30.
Screening Cc1cnc(C(=O)OCC(=O)N2c3ccccc3NC(=O)C2(C)C)cn1 returned RAM inhibit -1, WT yeast gro inh -29, Lmaj promast 7 and CHOP inh 10.
O=C(Nc1cccc(-c2cn3cccnc3n2)c1)Nc1ccccc1F was read as RAM inhibit 0, WT yeast gro inh 4, Lmaj promast 22 and CHOP inh 4.
Cc1cc(C)c(C)c(OCCCOc2cccc3cccnc23)c1 was read as RAM inhibit -1, WT yeast gro inh 89*, Lmaj promast 25 and CHOP inh 81*.
For OCCC1CN(Cc2nc(-c3ccccc3)cs2)CCN1CCc1ccccc1 (stereo unspecified) the results were RAM inhibit 2, WT yeast gro inh 36, Lmaj promast 87* and CHOP inh 25.
For COc1cccc(-c2nnc(SCC(=O)N3CCCc4ccccc43)o2)c1 the results were RAM inhibit 8.5*, WT yeast gro inh 3, Lmaj promast -6 and CHOP inh 41.
`CN(C)S(=O)(=O)c1cc(NC(=O)c2cc(=O)[nH]c3ccccc23)ccc1Cl` gave RAM inhibit 3, WT yeast gro inh -11, Lmaj promast 1 and CHOP inh -3.
Screening CCc1oc2ccccc2c1C(=O)CCN1CCCCC1 returned RAM inhibit -1, WT yeast gro inh 12, Lmaj promast 74* and CHOP inh -32.
CCC(=O)Nc1ccccc1-c1nnn(CC(=O)N2c3ccccc3CC2C)n1 (stereo unspecified) was read as RAM inhibit 3, WT yeast gro inh -1, Lmaj promast 5 and CHOP inh 76*.
`O=c1c2ccccc2n2c(-c3ccc(C(F)(F)F)cc3)nnc2n1Cc1ccccc1` gave RAM inhibit 2, WT yeast gro inh 26, Lmaj promast 15 and CHOP inh 29.
